Shown are actives, neighbours in structure and some others; about 2.4% of the full set was active somewhere.
D2 PAM-1: potentiates the human D2 dopamine receptor allosterically. DiscoveRx D2 beta-arrestin cells, luminescence, 90 min; 100% = 57 uM dopamine signal. potentiation, % (no concentration beside the values). 0.23% of 360,000 active. AID 624464; in the data active = potentiation above about 50%; inconclusive = mostly about 30% to 49%
Target sequence (P14416 whole entry, looked up): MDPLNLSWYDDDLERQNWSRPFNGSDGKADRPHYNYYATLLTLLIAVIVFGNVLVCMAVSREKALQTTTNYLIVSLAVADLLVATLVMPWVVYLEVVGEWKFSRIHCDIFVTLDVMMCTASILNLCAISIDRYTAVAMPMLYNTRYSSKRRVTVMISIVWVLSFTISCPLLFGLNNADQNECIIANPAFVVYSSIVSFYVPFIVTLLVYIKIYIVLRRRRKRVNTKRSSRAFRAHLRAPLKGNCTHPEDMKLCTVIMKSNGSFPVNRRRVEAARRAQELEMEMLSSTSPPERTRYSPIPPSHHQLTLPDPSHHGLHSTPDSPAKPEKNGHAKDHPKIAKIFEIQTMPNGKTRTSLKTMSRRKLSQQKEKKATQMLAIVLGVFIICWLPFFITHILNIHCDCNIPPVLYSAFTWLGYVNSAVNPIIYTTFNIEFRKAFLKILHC
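D2 cells co-treated with compound plus 50 nM dopamine (EC20) for 90 min at 37 deg C to detect potentiation. Beta-arrestin recruitment was read as enzyme-fragment luminescence after 1 h at ambient temperature. Full response was set by 57 uM dopamine.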
D2 PAM-2: D2 dopamine receptor (human) potentiation | P14416 | HEK293 T-REx D2, calcium flux, EC20 dopamine potentiation | potentiation, % at 10 µM | 0.34% of 340,000 active | AID 485347;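 active = potentiation over 3 SD above the plate norm, cut at about 30% in these data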
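Primary screen. Calcium kinetics in induced HEK293 T-REx D2 cells: compound pre-addition 180 s, EC20 dopamine, 180 s more.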
D2 ag-1: human D2 receptor agonism in beta-arrestin assay; P14416; DiscoveRx PathHunter D2 beta-arrestin, luminescence, 90 min; 100% = 57 uM dopamine signal; activation, % (test concentration not listed); 0.084% of 360,000 active; AID 624465; in the data active = activation above about 40%; inconclusive = between about 15% and that limit
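Agonist mode: compounds alone added to overnight-plated D2 PathHunter cells for 90 min at 37 C, with 57 uM final dopamine (EC100) defining full response. Beta-arrestin recruitment detected by chemiluminescent reagent, read after 1 h at ambient temperature.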
B2AR arrestin: beta2AR (human) beta-arrestin recruitment activity; AID 492947; Potency, µM (series often up to 46.1 µM), usual class: activators; beta-arrestin recruitment to beta2AR, cell-based reporter; P07550; 0.02% of 330,000 active; active = well fitted activation curve with a large enough effect; inconclusive = small, poorly fitted or top-dose-only effect; note: nearly all actives have a fitted effect of over 65% in size
D2 ag-2: activates the human D2 dopamine receptor | activation, % at 2 µM | HEK293 T-REx D2 cells, calcium flux agonist mode | 0.53% of 340,000 active | P14416;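 active = activation over 3 SD above normal in the single-dose calcium agonist read, cut at about 30% in these data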
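Tetracycline-induced HEK293 T-REx cells with force-coupled D2 receptor, plated overnight at 30 C, loaded with no-wash calcium dye. After a 10 s baseline, compound was pin-added and calcium flux read kinetically for 180 s; calcium rises flagged agonists.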
D2 antag: D2 dopamine receptor (human) antagonism; P14416; HEK293 TREx D2 cells, calcium flux, dopamine EC80; inhibition, % at 10 µM; 2% of 340,000 active; in the data active = inhibition above about 30%; inactive = below that, where a call was filed
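Tetracycline-induced HEK293 TREx cells expressing D2 receptor forced-coupled to calcium signalling, loaded with no-wash calcium dye. Compounds added and calcium flux read 180 s, then dopamine added at EC80 and read a further 180 s.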
Each line names hits and unclear results; the compound was inactive in the other large screens; ! = repeats disagree.

COc1cccc(CN2CCc3ccc(NC(=O)CCc4ccc(C)cc4)cc3C2)c1O	D2 antag 31
COc1cc(NC(=O)CCn2c(=O)oc3ccccc32)cc(OC)c1OC	D2 PAM-2 34!
COc1ccc(-c2nn(-c3ccccc3)cc2/C=N/NC(=O)c2cccc(S(=O)(=O)Nc3ccccc3Cl)c2)cc1	D2 antag 45
COc1ccc(CNC(=O)C(=O)NCc2ccncc2)cc1	none
Cc1cccc(NC(=S)NC2CC3CCCC(C2)N3Cc2cccs2)c1 (stereo not drawn)	D2 antag 77
CCOC(=O)[C@@H]1CCN(Cc2ccccc2)C[C@H]1c1ccccc1	none
Cc1cc(OCC(=O)Nc2ccncc2)ccc1Cl	none
CCCC(C)c1nnc(NC(=O)C2CCCO2)s1 (stereo not drawn)	none
Cc1cccc(Cn2nnc3c2C(=O)c2ccccc2C3=O)c1	D2 PAM-1 71
Cn1cc(CN2CCC(n3nccc3NC(=O)c3ccccc3Cl)CC2)c2ccccc21	none
N#CC1=C(N)Oc2n[nH]c(-c3cccnc3)c2C1c1ccc([N+](=O)[O-])o1 (stereo not drawn)	D2 PAM-1 55
Cc1cccc(-n2nnc(C(=O)NCc3ccccn3)c2N)c1	D2 antag 30.5
Cc1ccc2c(c1)c(N=NC(N)=S)c(O)n2Cc1ccccc1	none
CCOC(=O)N1CCC(NC(=O)C(Cc2ccccc2)NC(=O)c2ccco2)CC1 (stereo not drawn)	none (no result: D2 PAM-2)
C/C(CC(=O)Nc1ccccn1)=N\NC(=O)c1ccccc1	none (no result: D2 PAM-1, D2 ag-1)
Cn1cccc1C(=O)OCc1cc(-c2ccco2)on1	none
Cc1cc2c(s1)Nc1ccccc1N=C2N1CCN(C)CC1	D2 antag 77 (no result: D2 PAM-1, D2 PAM-2, D2 ag-1, D2 ag-2)
c1ccc(C2C3=C(CCCC3)Nc3ncnn32)cc1 (stereo not drawn)	D2 antag 31
Cc1ccc(NC(=O)CN(C)C(=O)Cn2c(=O)oc3ccccc32)cc1	none
C(=N\N1CCOCC1)/c1nc(-c2ccccc2)n2ccccc12	D2 antag 43
CCOc1ccccc1N1CCN(CC(=O)NC(C)c2ccccc2)CC1 (stereo not drawn)	D2 antag 100
CCOc1cc2[nH]c(=S)n(Cc3ccc(C(=O)NCCN(CC)CC)cc3)c(=O)c2cc1OCC	D2 antag 49.7
CCOc1ccc(OCCSc2nc3ccccc3[nH]2)cc1	D2 PAM-2 32.2
COc1cccc(-c2cc(=O)c3cc(NC(C)=O)ccc3[nH]2)c1	D2 antag 34
CCC(C)c1ccccc1OCCCNC1CCCC1 (stereo not drawn)	D2 antag 78
O=C1c2ccccc2S(=O)(=O)c2cc(C(=O)N(c3ccccn3)c3ccccn3)ccc21	D2 PAM-1 inconclusive, D2 ag-2 37
CCN(CC)CCCNC(=O)c1ccc2c(c1)N(Cc1c(F)cccc1Cl)C(=O)c1ccccc1S2	none (no result: D2 PAM-1, D2 ag-1, B2AR arrestin, D2 antag)
Cc1ccsc1/C=C(\C#N)C(=O)NCc1ccco1	none (no result: D2 ag-2, D2 antag)
Cc1ccc(CNC(=O)c2nnn(-c3cccc(C)c3)c2N)cc1	none (no result: D2 PAM-2, D2 ag-2, D2 antag)
CCc1nc2ccc(C(=O)Nc3cc(-c4ccccc4)ccc3OC)cn2c1N(C=O)CCC(C)C	D2 ag-1 134 (no result: D2 PAM-2, B2AR arrestin, D2 ag-2, D2 antag)
C=CCn1c(=O)[nH]c2cc(C(=O)N3CC=C(c4ccccc4)CC3)ccc2c1=O	D2 antag 36.0
O=C(NCc1ccco1)c1cc([N+](=O)[O-])ccc1Cl	none
COc1ccccc1-c1cc(C(=O)NCc2ccc(F)cc2)no1	D2 antag 74.1
O=C(NCc1ccccc1Cl)c1ccc(CSc2nc3ccncc3[nH]2)cc1	none
O=C(CN1CCCC1)Nc1ccc2c(c1)CCC2	none
COCCNc1oc(/C=C/c2ccc(F)cc2)nc1S(=O)(=O)c1ccccc1	none
O=C(CN1CCc2cc3c(cc2C1)OCCCO3)Nc1ccc(F)cc1	none
O=C(NC1CC2CCCC(C1)N2Cc1cccs1)N1CCOCC1 (stereo not drawn)	none (no result: D2 PAM-2, D2 ag-2, D2 antag)
C#Cc1ccc([C@@H]2C=C(C(=O)N3CCN(Cc4ccc5c(c4)OCO5)CC3)O[C@H](OCCCCO)C2)cc1	none
O=c1c(O)c(-c2cccs2)oc2ccccc12	D2 ag-2 42
CCN1C(=O)[C@@H]2[C@@H](c3ccc(-c4ccc(C(C)=O)cc4)c(OC)c3)N3CCCC[C@@]3(C(=O)OC)[C@@H]2C1=O	none (no result: D2 PAM-2, D2 ag-2, D2 antag)
CCOC(=O)N1CCC(N2CCCC(C(=O)c3cc(C)c(OC)c(C)c3)C2)CC1 (stereo not drawn)	none (no result: D2 PAM-2, D2 ag-2, D2 antag)
COc1ccc(-n2c(N)c(-c3nc4ccccc4n3C)sc2=S)cc1	D2 antag 34
COc1cc(CN2CCN(CCc3ccccc3)C(CCO)C2)cc(OC)c1 (stereo not drawn)	none
C[C@H](NC(=O)OCc1ccccc1)c1nnc([C@H](Cc2ccccc2)NC(=O)OC(C)(C)C)o1	D2 antag 31
O=C(O)c1ccc(CSC2CCCCC2)cc1	none
Cc1ccc(C(=O)COC(=O)C2CC(=O)N(c3nc(-c4ccccc4)cs3)C2)cc1 (stereo not drawn)	D2 antag 34
COc1ccc(S(=O)(=O)N(C)C)cc1NC(=O)COC(=O)Cn1cnc2ccccc2c1=O	D2 antag 37.9
CCCN(CCC)CCNC(=O)C1CCN(S(=O)(=O)c2cccc3nsnc23)CC1	D2 antag 37.5
O=C(ONC1=NCCCCC1)c1cccc([N+](=O)[O-])c1	D2 PAM-1 55
O=C(Nc1ccnn1C1CCN(CCCc2ccccc2)CC1)c1cccc(F)c1	D2 ag-2 34
CC(C)CCOP(=O)(c1ccc(N(C)C)cc1)C(O)c1ccc(Cl)cc1Cl (stereo not drawn)	D2 ag-1 40
CCOC(=O)N1N=C(c2ccc(C)cc2)CC1(O)C(F)(F)F (stereo not drawn)	none
COCCNc1nc(Nc2ccc(C)cc2C)c2sc(-c3ccccc3)cc2n1	none (no result: D2 PAM-2, B2AR arrestin, D2 ag-2, D2 antag)
COc1ccc(CC(=O)Nc2cc(S(=O)(=O)N3CCCCC3)ccc2C)cc1	D2 antag 30.7
O=C(Nc1ccc2nc3n(c(=O)c2c1)CCCCC3)c1ccccc1[N+](=O)[O-]	D2 antag 30.2
Cn1cccc([N+](=O)[O-])c1=O	none (no result: D2 PAM-2, B2AR arrestin, D2 ag-2, D2 antag)
CCCCCn1c(=O)[nH]c2cc(C(=O)N3CCN(Cc4ccc5c(c4)OCO5)CC3)ccc2c1=O	D2 ag-2 37.7
CC(c1ccccc1)N1CC(C(=O)N2CCCC(C(N)=O)C2)CC1=O (stereo not drawn)	none
COc1ccc(NC(=O)C(=O)NCCN2CCN(C(=O)c3ccc(C)cc3)CC2)cc1	D2 antag 46
